The results in this text go back to PubChem BioAssay.

Active and inactive are the calls of the source.

Assay [1] is described as follows: optical density shifts of acrAB sulA E. coli – strain DRC41, OD650, 48 h, E. coli filamentation inducer project, primary screen (AID 1152).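 Further: E. coli MC1000 strain DRC41 lacking acrAB efflux pump and sulA.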 The settings on record: higher = more signal, called active from +8 up or from −8 down.
The nature of assay [2]: probe aLefty1 binding on compound microarray – biochemical, small-molecule microarray, 635/667 nm fluorescence, primary screen (AID 1153).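 Further: score merges spot fluorescence with signal-to-noise ratio from the scanned slide images.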 The settings on record: higher = more signal.
Assay [3] is described as follows: plasmodial surface anion channel blockers, osmotic lysis – cell-based, P. falciparum Indochina, OD700, 1 h, primary screen (AID 1154). The note with it: P. falciparum Indochina infected RBC osmotic lysis, higher = more signal, called active from +8 up or from −8 down.
Assay [4] in a line: plasmodial surface anion channel blockers, osmotic lysis – cell-based, P. falciparum Indochina, OD700, 2 h, primary screen (AID 1155).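 Further: lysis reports solute entry through the parasite surface anion channel PSAC.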 The note with it: P. falciparum Indochina infected erythrocytes, higher = more signal, called active from +8 up or from −8 down.
The nature of assay [5]: changes in parasitized red cell lysis, either direction – P. falciparum Indochina, OD700, 3 h, PSAC antagonist project, primary screen (AID 1156). The note with it: P. falciparum-infected erythrocytes, osmotic lysis, higher = more signal, called active from +8 up or from −8 down.
The nature of assay [6]: plasmodial surface anion channel blockers, osmotic lysis – cell-based, P. falciparum Indochina, OD700, 18 h, primary screen (AID 1157). The settings on record: P. falciparum Indochina infected erythrocytes, osmotic lysis OD700, 18 h; higher = more signal, called active from +8 up or from −8 down.
The nature of assay [7]: S6 kinase pathway phospho-S6 level changes – cell-based, A549, cytoblot, luminescence, serum-stimulated, primary screen (AID 1158).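 Further: serum-stimulated A549 lung adenocarcinoma cells; signal is phosphorylated S6 detected by cytoblot immunostaining with HRP secondary.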 The settings on record: 5 h, higher = more signal.
For assay [8], the target named is NADPH oxidase 2 (Homo sapiens) (UniProt P04839). The assay is described as follows: compounds shifting NOX2 Amplex Red fluorescence – cell-based, HEK293-NOX2, PMA-stimulated, NOX inhibitor project, primary screen (AID 1159). Further: test concentration not given here. The note with it: 45 min, higher = more signal, called active from +8 up or from −8 down.
The target in assay [9] is NADPH oxidase 4 (Homo sapiens) (UniProt Q9NPH5). Briefly: compounds shifting NOX4 Amplex Red fluorescence – cell-based, HEK293-NOX4, tetracycline-induced, NOX inhibitor project, primary screen (AID 1160). The note with it: HEK293-NOX4, Amplex Red H2O2 fluorescence, 45 min; higher = more signal, called active from +8 up or from −8 down.
Assay [10] addresses NADPH oxidase 5 (Homo sapiens) (UniProt Q96PH1). The assay is described as follows: compounds shifting NOX5 Amplex Red fluorescence – cell-based, HEK293-NOX5, NOX inhibitor project, primary screen (AID 1161). The settings on record: HEK293-NOX5, ionomycin, 45 min, higher = more signal.

NADPH oxidase 2 (Homo sapiens), sequence (P04839 whole entry, looked up): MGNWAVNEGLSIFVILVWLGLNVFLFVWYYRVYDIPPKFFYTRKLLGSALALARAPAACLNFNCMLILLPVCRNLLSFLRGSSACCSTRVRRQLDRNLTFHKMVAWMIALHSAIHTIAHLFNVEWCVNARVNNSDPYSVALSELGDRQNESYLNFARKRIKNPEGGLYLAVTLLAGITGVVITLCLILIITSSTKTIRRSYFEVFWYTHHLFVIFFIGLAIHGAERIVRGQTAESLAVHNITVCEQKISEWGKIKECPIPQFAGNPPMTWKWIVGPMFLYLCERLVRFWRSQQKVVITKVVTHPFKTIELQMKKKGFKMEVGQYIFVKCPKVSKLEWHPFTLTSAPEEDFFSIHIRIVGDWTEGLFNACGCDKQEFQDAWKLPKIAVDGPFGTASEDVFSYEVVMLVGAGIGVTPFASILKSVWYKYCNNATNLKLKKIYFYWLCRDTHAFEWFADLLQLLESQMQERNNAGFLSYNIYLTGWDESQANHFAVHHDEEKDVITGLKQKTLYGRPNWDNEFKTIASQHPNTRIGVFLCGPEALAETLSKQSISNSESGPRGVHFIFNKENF
NADPH oxidase 4 (Homo sapiens), sequence (Q9NPH5 whole entry, looked up): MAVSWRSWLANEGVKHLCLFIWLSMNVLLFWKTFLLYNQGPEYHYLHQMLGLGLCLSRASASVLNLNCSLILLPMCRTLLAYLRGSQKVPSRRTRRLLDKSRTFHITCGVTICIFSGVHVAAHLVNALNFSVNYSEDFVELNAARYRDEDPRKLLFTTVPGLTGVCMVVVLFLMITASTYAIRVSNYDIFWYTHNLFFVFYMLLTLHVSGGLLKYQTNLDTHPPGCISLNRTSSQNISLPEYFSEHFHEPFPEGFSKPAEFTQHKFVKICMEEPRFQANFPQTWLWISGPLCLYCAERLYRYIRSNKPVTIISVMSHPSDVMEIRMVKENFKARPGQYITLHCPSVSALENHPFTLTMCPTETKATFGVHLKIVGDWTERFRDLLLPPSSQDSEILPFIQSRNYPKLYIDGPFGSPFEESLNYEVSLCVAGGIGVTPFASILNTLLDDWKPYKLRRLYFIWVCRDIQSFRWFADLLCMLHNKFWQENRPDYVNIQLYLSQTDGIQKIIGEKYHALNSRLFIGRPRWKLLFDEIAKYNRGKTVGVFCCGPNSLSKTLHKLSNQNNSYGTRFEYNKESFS
NADPH oxidase 5 (Homo sapiens), sequence (Q96PH1 whole entry, looked up): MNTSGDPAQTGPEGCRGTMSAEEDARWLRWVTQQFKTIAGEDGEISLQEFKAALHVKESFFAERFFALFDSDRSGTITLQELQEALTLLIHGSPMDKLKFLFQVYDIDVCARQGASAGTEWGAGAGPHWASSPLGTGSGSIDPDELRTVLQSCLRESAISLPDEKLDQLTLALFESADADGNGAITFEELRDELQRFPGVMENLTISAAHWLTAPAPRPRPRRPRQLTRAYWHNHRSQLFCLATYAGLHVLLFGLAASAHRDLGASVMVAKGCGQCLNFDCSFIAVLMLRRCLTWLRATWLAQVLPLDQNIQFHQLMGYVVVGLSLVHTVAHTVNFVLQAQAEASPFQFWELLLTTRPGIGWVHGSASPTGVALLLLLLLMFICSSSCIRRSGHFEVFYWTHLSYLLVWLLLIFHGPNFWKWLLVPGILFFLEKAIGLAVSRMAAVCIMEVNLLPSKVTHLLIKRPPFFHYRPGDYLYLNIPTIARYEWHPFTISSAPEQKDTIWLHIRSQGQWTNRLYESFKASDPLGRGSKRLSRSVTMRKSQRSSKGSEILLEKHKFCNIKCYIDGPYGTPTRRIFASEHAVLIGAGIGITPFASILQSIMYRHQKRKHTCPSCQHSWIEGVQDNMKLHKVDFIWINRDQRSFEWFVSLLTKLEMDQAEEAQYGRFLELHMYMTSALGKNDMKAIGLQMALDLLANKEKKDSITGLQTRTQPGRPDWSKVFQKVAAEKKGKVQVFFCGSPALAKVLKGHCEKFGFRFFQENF

For the compound `CO[C@H]1O[C@H](CO)[C@@H](OC(=O)Nc2ccc(Oc3ccccc3)cc2)[C@H](OC(=O)Nc2ccccc2)[C@H]1OC(=O)Nc1ccccc1`, the z-score in [1] is 0.415 (inactive); in assay [3] it was 3.14 (inactive); in [4], 1.09 (inactive); in [5], 1.4 (inactive); in [6] it was 0.766 (inactive); in [7], 0.696. Also, the z-score was -0.909 (inactive) in assay [8], -3.18 (inactive) in assay [9] and -0.854 in [10]. In addition, the composite z-score in assay [2] was determined as 0.407.

For `COCCOC(=O)N1C(=O)[C@@]2(c3ccccc31)[C@H](C(=O)Nc1nc3ccccc3s1)[C@H]1C(=O)O[C@H](c3ccccc3)[C@H](c3ccccc3)N1[C@@H]2c1ccc(OCCO)cc1`, the z-score in assay [1] was 0.258 (inactive); in assay [3] it was 4.45 (inactive); in [4], 1.76 (inactive); in assay [5], 0.505 (inactive); in assay [6] it was 1.63 (inactive); in assay [7] it was 0.44. Moreover, the z-score in assay [8] was -0.207 (inactive); in [9] it was 0.842 (inactive); in assay [10] it was 2.22. This compound also displayed a composite z-score in assay [2] of 0.258.

With `CCCC[C@@H]1C[C@H]1[C@@H](NC(=O)c1ccc(-c2ccccc2)cc1)c1ccc(-c2ccccc2)cc1`, the z-score was -2.4 (inactive) in [1]; 2.15 (inactive) in assay [3]; 0.275 (inactive) in assay [4]; 1.68 (inactive) in assay [5]; 0.446 (inactive) in assay [6]; -0.456 in [7]. In addition, the values for the z-score in [8], in assay [9] and in [10] were -1.32 (inactive), -2 (inactive) and -0.619, respectively. This compound displayed a composite z-score in [2] of 0.0341.

For `CCCCC(CC)C(O)C1C=CC2C(=O)N(c3ccccc3)C(=O)C2N1Nc1ccccc1` (stereo not given), the z-score in [1] is -1.61 (inactive); in assay [3], 1.1 (inactive); in assay [4], -0.627 (inactive); in assay [5] it was 2.18 (inactive); in assay [6] it was -1.72 (inactive); in [7], 1.14. For the same compound, the results for the z-score in assay [8], in assay [9] and in [10] were -2.98 (inactive), -5.21 (inactive) and -5.76, respectively. The composite z-score in assay [2] turned out to be 0.448.

Take `N#Cc1ccc(NN2C(C(O)c3ccc([N+](=O)[O-])cc3)C=CC3C(=O)N(c4ccccc4)C(=O)C32)cc1` (stereo not given): the z-score was -2.18 (inactive) in assay [1]; 11.9 (active) in assay [3]; 2.06 (inactive) in assay [4]; 0.362 (inactive) in assay [5]; 1.49 (inactive) in [6]; -0.946 in assay [7]. In addition, the z-score in [8] was -1.45 (inactive); in [9], -4.95 (inactive); in assay [10], -3.56. In assay [2], this compound returned a composite z-score of 0.0927.

For the compound `CCOC(=O)C[C@H]1[C@H](OC(=O)c2ccc(-c3ccccc3)cc2)[C@@H](NC(=O)c2ccc(-c3ccccc3)cc2)c2cc(OCCCO)ccc2N1C(=O)Cc1ccc(OC)cc1`, the z-score is -0.783 (inactive) in assay [1]; 11.4 (active) in [3]; 0.618 (inactive) in [4]; -0.397 (inactive) in [5]; 0.602 (inactive) in [6]; 0.491 in assay [7]. Also, the z-score in assay [8] was -1.3 (inactive); in [9], 0.622 (inactive); in assay [10], -0.0798. For the same compound, the composite z-score in [2] was -0.0061.

Take `CN1C=C(C(=O)OCCS(C)(=O)=O)C(C(=O)OCCS(C)(=O)=O)=CC(CCCO)=CC1C1CC1` (stereo not given): the z-score in [1] was 1.07 (inactive); in assay [3] it was 1.43 (inactive); in assay [4] it was 0.63 (inactive); in assay [5], 0.483 (inactive); in [6] it was 0.16 (inactive); in assay [7] it was 0.471. Moreover, the results for the z-score in assay [8], in assay [9] and in assay [10] were -2.51 (inactive), -1.07 (inactive) and -1.38, respectively. The compound also gave a composite z-score in assay [2] of 0.026.

Turning to `COC(=O)[C@@]1(Cc2ccc(OC)cc2)[C@H]2c3cc(C(=O)N(C)C)n(Cc4c(OC)[nH]cc(C)c4=O)c3C[C@H]2CN1C(=O)c1ccccc1`, the z-score in assay [1] is -0.348 (inactive); in [3], 0.275 (inactive); in assay [4], -0.997 (inactive); in assay [5] it was -0.456 (inactive); in assay [6], -2.25 (inactive); in assay [7], 2.46. Further, the z-score in [8] was 0.689 (inactive); in assay [9] it was -0.265 (inactive); in assay [10] it was -3.64. The composite z-score in [2] is 0.276.

As for `COC(=O)[C@@]1(Cc2ccccc2)[C@H]2c3cc(C(=O)N(C)C)n(Cc4cc(C)n(C)n4)c3C[C@H]2CN1C(=O)c1ccccc1`, the z-score in assay [1] was -1.85 (inactive); in assay [3], 1.11 (inactive); in assay [4] it was 0.234 (inactive); in assay [5] it was 0.452 (inactive); in assay [6] it was 0.396 (inactive); in assay [7] it was 0.251. For the same compound, the z-score in assay [8] was 0.904 (inactive); in [9], -0.925 (inactive); in assay [10], -2.11. In assay [2], the composite z-score was 0.33.

Turning to `C=C[C@@H](COC(C)=O)N(Cc1ccccc1[N+](=O)[O-])S(=O)(=O)c1ccc(Br)cc1`, the z-score in [1] is 1.43 (inactive); in [3], 2.44 (inactive); in assay [4], -0.407 (inactive); in [5], -0.885 (inactive); in assay [6], -0.709 (inactive); in [7], 3.16. Besides, the z-score in assay [8] is -4.3 (inactive); in [9] it was -0.628 (inactive); in [10], -1.98. In addition, in assay [2], the composite z-score was -0.339.

As to `CCCN1C(=O)[C@]2(COC(c3ccc(OCCCO)cc3)=N2)Cc2ccccc21`, the z-score is -0.516 (inactive) in [1]; 16.9 (active) in assay [3]; 2.23 (inactive) in [4]; 2.31 (inactive) in assay [5]; 0.741 (inactive) in assay [6]; -0.0824 in assay [7]. The z-score in assay [8] was -0.248 (inactive); in assay [9], -0.0403 (inactive); in [10], -1.42. The composite z-score in assay [2] came out at 0.0927.

Consider `[N-]=[N+]=NCc1ccccc1C[C@]1(C(=O)NCCN2CCOCC2)N=C(c2ccc(OCCCO)cc2)O[C@H]1c1ccccc1N=[N+]=[N-]`, for which the z-score was 0.991 (inactive) in assay [1]; 34.3 (active) in assay [3]; 31.4 (active) in [4]; 2.82 (inactive) in assay [5]; 8.68 (active) in assay [6]; -0.176 in assay [7]. In addition, the figures for the z-score in assay [8], in [9] and in assay [10] were -1.69 (inactive), 0.636 (inactive) and -0.368, respectively. This compound also gave a composite z-score in [2] of 0.586.

For the compound `Cc1ccc(S[C@]2(C(=O)NCC(C)C)CC(=O)N(Cc3ccccc3)[C@@H]2c2ccc(CO)cc2I)cc1`, the z-score in assay [1] was -0.668 (inactive); in [3], 10.6 (active); in assay [4], 1.16 (inactive); in assay [5], 0.448 (inactive); in assay [6] it was 0.598 (inactive); in assay [7], -0.36. Also, the results for the z-score in [8], in [9] and in [10] were 1.09 (inactive), -2.23 (inactive) and 0.489, respectively. In assay [2], this compound displayed a composite z-score of 0.0597.
